Screening results from PubChem BioAssay.
This is a sample that favours compounds with a hit; in the whole collection about 7.5% have one here.
NPC1 prom act: activates the NPC1 promoter. Huh7 NPC1 promoter luciferase reporter, 24 h. Potency, µM (top dose mostly 9.22 µM), inactives show at the top dose activation, usual class: activators. actives 2.4% (n = 320,000); note: % of control where 0% means no effect; nearly all actives have a fitted effect of over 60% in size
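Readout is luciferase luminescence, reflecting NPC1 promoter activation in stably transfected Huh7 cells after 24 h compound exposure at 37 °C in reduced-serum medium with 10% FBS.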
Rab9 prom act: Rab9 promoter activation; Huh7 Rab9 promoter-luciferase reporter, luminescence, 24 h; Potency, µM (highest dose often 9.22 µM), for the others: at the highest dose activation, negative = inhibition, usual class: activators; actives 2.8% (n = 320,000); note: % of control where 0% means no effect; nearly all actives have a fitted effect of over 60% in size
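Stable Rab9-luc Huh7, 1500 cells/well, 2 h settle; cmpd in DMSO, 24 h, 37 °C/5% CO2; luciferase reagent 10 min RT; luminescence.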
SMN2 splice enh: SMN2 splice variant enhancement; HEK293 SMN2-luciferase splicing reporter, luminescence, 30-36 h; Potency, µM (top dose mostly 46.1 µM), without a hit: top-dose activity change, positive = activation, actives largely listed as activators; actives 2.8% (n = 210,000); note: % of control where 0% means no effect; nearly all actives have a fitted effect of over 55% in size
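qHTS luciferase splicing reporter: luminescence rises when SMN2 exon 7 is included in transfected HEK293 cells. Compound exposure lasted 30-36 h at 37C, with 4.5 mM final sodium butyrate as control, followed by a ONE-Glo read.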
ELG1 genotoxic: induces genotoxicity in HEK293T cells with luciferase-tagged ELG1. HEK293T ELG1-luciferase reporter, luminescence, 16 h. Potency, µM (titrated, usually from 46 µM), for inactives: at the top dose activity change, positive = activation, hits mostly activators. actives 1.3% (n = 330,000); note: % of control where 0% means no effect; nearly all actives have a fitted effect of over 60% in size
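Genotoxic stress is detected as increased luminescence from luciferase-tagged ELG1 in HEK293T cells, measured with ONE-Glo after a 16 hr treatment at 37 °C.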
FLuc counter: firefly luciferase modulation, counter-screen for miR-21 project. actives 6.9% (n = 360,000). P08659. purified FLuc, Km substrates, luminescence inhibition. Potency, µM (titrated, usually from 57.5 µM), without a hit: top-dose activity change, negative = inhibition, actives largely listed as inhibitors;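 note: plate controls were vehicle for no effect and reference inhibitor for full effect; nearly all actives have a fitted effect of over 55% in size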
Target sequence (P08659 whole entry, looked up): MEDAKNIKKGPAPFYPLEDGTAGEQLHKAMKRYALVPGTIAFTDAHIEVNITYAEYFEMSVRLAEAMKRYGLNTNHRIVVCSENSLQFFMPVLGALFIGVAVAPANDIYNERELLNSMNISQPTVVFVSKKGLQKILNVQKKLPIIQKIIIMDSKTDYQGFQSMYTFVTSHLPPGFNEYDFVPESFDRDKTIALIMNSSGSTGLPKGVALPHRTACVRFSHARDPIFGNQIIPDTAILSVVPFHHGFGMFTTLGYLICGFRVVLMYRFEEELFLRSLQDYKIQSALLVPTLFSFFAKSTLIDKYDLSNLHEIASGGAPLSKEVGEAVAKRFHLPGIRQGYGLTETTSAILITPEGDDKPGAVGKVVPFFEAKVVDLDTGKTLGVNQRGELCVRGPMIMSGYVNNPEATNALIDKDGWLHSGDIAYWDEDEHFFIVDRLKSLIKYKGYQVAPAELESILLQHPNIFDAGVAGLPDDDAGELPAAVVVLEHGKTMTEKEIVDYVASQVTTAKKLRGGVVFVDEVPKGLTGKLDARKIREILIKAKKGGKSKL
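Purified P. pyralis luciferase, 10 nM final, with Km-level 10 uM D-luciferin and 10 uM ATP in 50 mM Tris acetate pH 7.5, 10 mM Mg acetate, 0.01% Tween-20, 0.05% BSA; 6-point qHTS titration about 60 µM downward; luminescence read.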
KinaseGlo FLuc: Kinase-Glo luciferase inhibition (counter-screen) | Q27757 | Kinase-Glo luciferase, ATP luminescence, 8 min | Potency, µM (highest dose often 38.3 µM), inactives show top-dose activity change, negative = inhibition, hits mostly inhibitors | actives 0.28% (n = 200,000); note: % is set by controls: 0 for no effect and ±100 for the full control effect; nearly all actives have a fitted effect of over 60% in size
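Light output from Kinase-Glo luciferase with luciferin and 10 uM ATP in 50 mM imidazole pH 7.2, KCl, MgCl2, Tween 20, BSA; compound pin-delivered, 8-min ambient incubation, then luminescence read.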
Active calls of the source: *; ? = inconclusive; . = not tested or not shown; [ ] = dose if it differs, or a comment. Calls come from the whole dose curve; as a rule, active = well fitted curve in the direction sought with a large enough effect; inconclusive = small, poorly fitted or top-dose-only effect, or another doubt; inactive = no such curve, though single readings can be large; an effect the other way counts as inactive or inconclusive. Potency is the fitted concentration of half-maximal effect.

SMILES | NPC1 prom act | Rab9 prom act | SMN2 splice enh | ELG1 genotoxic | FLuc counter | KinaseGlo FLuc
Cn1ccnc1SCC(=O)Nc1ccc2ccccc2c1 | 1.3µM* | 1.6µM* | 6.3µM* | 1.3µM* | 5.4µM* | 0%
Cn1nc(C(=O)NCc2ccccc2)c2ccccc2c1=O | 0% | 9% | 8% | ? | -1% | 1%
COc1ccccc1NC(=O)Nc1nnc(-c2ccco2)s1 | -3% | 3% | 1% | 4% | -1% | -3%
COc1ccc(CNC(=O)CC23CC4CC(CC(C4)C2)C3)cc1OC | -1% | -2% | . | 0% | 15µM* | .
CCOC(=O)Cc1c(C)nc2c(-c3ccccc3)c(C)[nH]n2c1=O | 2% | 2% | -17% | -3% | -12% | 1%
CCCCc1ccc(-c2ccc(Br)cc2)nc1 | 1.3µM* | 1µM* | 3.5µM* | ? | 1.2µM* | -9%
O=c1cc(-c2ccccc2)oc2cc(O)c(O)c(O)c12 | . | . | ? | ? | . | 1%
Cc1ccnc(NC(=O)CCC2CCCCC2)c1 | ? | ? | ? | 8.2µM* | 11µM* | -2%
Cc1ccc2cc(NC(=O)c3cccc(F)c3)ccc2n1 | 0.63µM* | 0.56µM* | . | 2.6µM* | 2.7µM* | .
CCn1c(O)c(C=Nc2ccccc2)sc1=S | ? | 2.8µM* | . | ? | 9.5µM* | .
O=C(CC1C(=O)NCCN1CC1CCCCC1)NCc1cc(F)ccc1F (stereo not given) | -7% | 1% | . | 0% | -1% | -1%
Cc1cc(C)cc(NC(=O)NCCc2c(C)nn(C)c2C)c1 | . | . | . | . | -7% | .
COc1ccc(OCc2nc3ccccc3n2Cc2ccc(C(C)(C)C)cc2)cc1 | . | . | 11µM* | . | 9.5µM* | .
O=C(COCc1cc(-c2ccc3c(c2)OCO3)on1)Nc1cccnc1 | -5% | -1% | . | 2% | 21µM* | .
CN(C)c1ccc(/C=C(\C#N)c2ccccc2)cc1 | 29% | 0.56µM* | . | 4.1µM* | 1.3µM* | .
CCOC(=O)/C(=N/Nc1ccc(C)cc1)S(=O)(=O)c1ccc(Cl)cc1 | ? | ? | 3% | ? | 17µM* | -3%
Cc1cccc(/N=C/c2c(O)[nH]c3ccccc23)n1 | ? | 3.5µM* | ? | ? | 4.3µM* | -20%
CC(=O)Nc1nc(-c2ccc([N+](=O)[O-])cc2)cs1 | 18% | ? | -19% | 2% | 1% | -2%
COc1ccc(C2=NC(C)(C)N(CC(=O)Nc3cccc(C)c3)C2=O)cc1 | . | . | -19% | . | -4% | .
N/C(=N\OC(=O)c1ccco1)c1ccc(Cl)cc1 | ? | ? | . | 7.3µM* | 24µM* | -8%
O=C(NN=C1CCC(=NNC(=O)c2ccccn2)CC1)c1ccccn1 | 0% | 9% | . | ? | ? | -2%
COc1ccc(OCc2cc(C(=O)NC(C)c3csc(C)n3)no2)c(Cl)c1 (stereo not given) | ? | 4.5µM* | . | 7%[9.26 µM] | 13µM* | .
Cc1ccc(-c2cnn(-c3cccc(C(F)(F)F)c3)c2N)cc1 | ? | 4µM* | 27% | ? | 7.6µM* | -5%
Oc1ccc(/C=N/Nc2nccnc2Cl)c(O)c1 | 1% | -11% | -32% | ? | 24µM* | 3.5µM*
COc1cc(-c2noc(-c3ccc(N4CCCCC4)c([N+](=O)[O-])c3)n2)cc(OC)c1OC | . | . | . | . | 17µM* | .
SMILES | NPC1 prom act | Rab9 prom act | SMN2 splice enh | ELG1 genotoxic | FLuc counter | KinaseGlo FLuc
CCN(CC)S(=O)(=O)c1cc(C(=O)Oc2cccc(-c3cnc4ccccc4n3)c2)ccc1OC | ? | ? | 13µM* | 10% | -17% | -2%
O=C(Nc1ccc2c(c1)OCCO2)c1ccc(Br)s1 | 3.5µM* | 1.6µM* | 1.1µM* | 1.5µM* | 0.67µM* | -7%
C=CCNC(=O)c1ccc(-c2cccc([N+](=O)[O-])c2)o1 | ? | ? | 22µM* | ? | ? | 0%
CCOc1cccc(C(=O)Nc2ccc(N(CC)CC)cc2)c1 | 15% | 7% | 23% | ? | 13µM* | -3%
O=C(NCc1ccccc1)c1ccc2c(c1)C(=O)N(Cc1cccnc1)C2=O | 2% | -1% | . | 1% | 0% | .
CSCc1c(C(=O)Nc2ccc(N3CCOCC3)cc2)oc2ccccc12 | 7% | 0% | -20% | 5% | 1% | -1%
Cc1cc(C(=O)COC(=O)c2ccc[nH]c2=O)c(C)n1C | 22% | 30% | -28% | ? | 9.5µM* | -4%
COc1ccc(/C=N/NC(=O)c2ccc3nc[nH]c3c2)cc1OC | 0% | -4% | . | -5% | ? | .
COc1cc(C(=O)Nc2cc(-c3cn4cccnc4n3)ccc2C)cc(OC)c1OC | 0% | ? | 1% | 13% | 12µM* | 0%
O=C(NCCO)c1ccc(CSc2nc3ccccc3[nH]2)cc1 | -1% | 21% | -5% | 8% | ? | 2%
CC(/C=N/NC(=O)c1cccnc1)=C\c1ccccc1 | ? | ? | . | ? | 13µM* | -10%
COc1cc(/C=N/Nc2nc3ccccc3s2)ccc1OC(=O)c1ccccc1F | 24% | ? | ? | 6.5µM* | ? | 7%
Cc1c(C(C)(C)C)s/c(=N/S(=O)(=O)c2ccccc2)n1C | 4% | 2% | . | 2% | 4% | .
O=C(Nc1ccc(-c2cn3ccccc3n2)cc1)c1cc(Br)ccc1O | . | . | 2%[9.22 µM] | . | . | -2%[7.66 µM]
Cc1cc(C)cc(NC(=O)Nc2ccc(NC(=O)c3ccccc3O)cc2)c1 | 4% | -4% | . | 6% | -4% | .
O=C(Nc1ccc2c(c1)OCCO2)C(=O)NC1CC1 | ? | 2.8µM* | . | ? | 4.8µM* | .
O=C(CC1CS(=O)(=O)CC1CC(=O)Nc1ccc2c(c1)OCCO2)Nc1ccc2c(c1)OCCO2 (stereo not given) | 12% | 7% | . | ? | 17µM* | -1%
Cc1sc(-n2c(C)cc(/C=C3\SC(=S)NC3=O)c2C)c(C#N)c1C | -1% | ? | 3% | 1% | 13µM* | -6%
Cn1ccnc1SCC(=O)Nc1cccc(Br)c1 | . | . | -1% | . | -16% | .
Cc1ccc(S(=O)(=O)/N=C(/Sc2ccccc2C(=O)O)c2ccccc2)cc1 | -1% | 2% | . | 2% | -4% | .
Cc1nnc(SCC(=O)NC(=O)Nc2ccc3c(c2)OCCO3)n1N | ? | 1.8µM* | . | 3% | 17µM* | .
COc1ccc(CNC(=O)c2ccc3c(c2)N(Cc2c(F)cccc2Cl)C(=O)CS3)cc1 | . | . | -43% | . | 3% | .
CCOc1ccc(C2=CC(c3cccc(Br)c3)n3c(nc4ccccc43)N2)cc1Cl (stereo not given) | . | . | . | . | 13µM* | .
O=C(NC1CCCCC1)c1cc(-c2cccc(Cl)c2)on1 | ? | ? | . | ? | -13% | .
CC(C)OCCCNC1=C(Cl)C(=O)c2ccccc2C1=O | 14% | 13% | . | 4% | 13µM* | .
O=[N+]([O-])c1cccc(/C=N/N=C\c2ccccc2)c1 | 2% | -2% | . | 8% | 3.4µM* | .
